Experimental data: PubChem BioAssay AID1159580 (chemical genetic matrix, 2015)
In all, about 5,500 compounds went through this assay and about 2,000 (36%) were called active. Another 18% or so got no clear call; they are omitted. Cut-off read from the data, not from the text of the source: active = normalized growth mostly below about 0.91 (no sharp cut-off); inconclusive = no clear call, values can overlap the other calls; inactive = mostly above about 0.92. The list shows a part of the results.

Test: chemical genetic growth profiling, strain panel (AID 1159580);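 note: tested at 20 µM; growth read once vehicle control cultures reached saturation at 30 °C; 1 = growth at the plate median or of vehicle wells; lower values mean less growth of the strain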
Conditions: growth OD

Measured: normalized growth

COc1ccc(-c2cc(=O)c3ccccc3o2)cc1
active: S. cerevisiae deletion strains, locus YKL009W, strain mrt4, stronger effect = lower value 0.824 | S. cerevisiae deletion strains, locus YKL068W, stronger effect = lower value 0.93 | S. cerevisiae deletion strains, locus YKL085W, strain MDH1 (second series), stronger effect = lower value 0.914 | S. cerevisiae deletion strains, locus YKL085W, strain MDH1, stronger effect = lower value 0.914 | S. cerevisiae deletion strains, locus YKL160W, strain elf1, stronger effect = lower value 0.742 | S. cerevisiae deletion strains, locus YKR001C, strain vps1, stronger effect = lower value 0.354 | S. cerevisiae deletion strains, locus YKR026C, strain gcn3, stronger effect = lower value 0.92 | S. cerevisiae deletion strains, locus YKR091W, strain srl3, stronger effect = lower value 0.93 | S. cerevisiae deletion strains, locus YLL001W, strain dnm1, stronger effect = lower value 0.763 | S. cerevisiae deletion strains, locus YLL026W, stronger effect = lower value 0.9 | S. cerevisiae deletion strains, locus YLL041C, strain sdh2, stronger effect = lower value 0.927 | S. cerevisiae deletion strains, locus YLR027C, strain aat2, stronger effect = lower value 0.84 | S. cerevisiae deletion strains, locus YLR039C, strain RIC1, stronger effect = lower value 0.405 | S. cerevisiae deletion strains, locus YLR058C, strain SHM2, stronger effect = lower value 0.741 | S. cerevisiae deletion strains, locus YLR102C, strain apc9, stronger effect = lower value 0.916 | S. cerevisiae deletion strains, locus YLR221C, strain rsa3, stronger effect = lower value 0.749 | S. cerevisiae deletion strains, locus YLR258W, strain gsy2, stronger effect = lower value 0.823 | S. cerevisiae deletion strains, locus YLR262C, strain YPT6 (second series), stronger effect = lower value 0.538 | S. cerevisiae deletion strains, locus YLR262C, strain YPT6, stronger effect = lower value 0.406 | S. cerevisiae deletion strains, locus YLR268W, strain sec22, stronger effect = lower value 0.727 | S. cerevisiae deletion strains, locus YLR320W, strain mms22, stronger effect = lower value 0.449 | S. cerevisiae deletion strains, locus YLR330W, strain CHS5, stronger effect = lower value 0.659 | S. cerevisiae deletion strains, locus YLR342W, strain FKS1 (second series), stronger effect = lower value 0.512 | S. cerevisiae deletion strains, locus YLR342W, strain FKS1, stronger effect = lower value 0.861 | S. cerevisiae deletion strains, locus YLR371W, strain rom2, stronger effect = lower value 0.834 | S. cerevisiae deletion strains, locus YLR384C, strain iki3, stronger effect = lower value 0.916 | S. cerevisiae deletion strains, locus YLR418C, strain cdc73, stronger effect = lower value 0.612 | S. cerevisiae deletion strains, locus YML016C, strain PPZ1, stronger effect = lower value 0.89 | S. cerevisiae deletion strains, locus YML032C, strain rad52, stronger effect = lower value 0.697 | S. cerevisiae deletion strains, locus YML120C, strain ndi1, stronger effect = lower value 0.785 | S. cerevisiae deletion strains, locus YML124C, strain tub3, stronger effect = lower value 0.922 | S. cerevisiae deletion strains, locus YMR058W, strain fet3, stronger effect = lower value 0.804 | S. cerevisiae deletion strains, locus YMR078C, strain ctf18, stronger effect = lower value 0.753 | S. cerevisiae deletion strains, locus YMR129W, stronger effect = lower value 0.92 | S. cerevisiae deletion strains, locus YMR205C, strain PFK2, stronger effect = lower value 0.668 | S. cerevisiae deletion strains, locus YMR223W, strain ubp8, stronger effect = lower value 0.784 | S. cerevisiae deletion strains, locus YMR231W, strain pep5, stronger effect = lower value 0.921 | S. cerevisiae deletion strains, locus YMR307W, strain GAS1, stronger effect = lower value 0.397 | S. cerevisiae deletion strains, locus YNL067W, strain RPL9B, stronger effect = lower value 0.688 | S. cerevisiae deletion strains, locus YNL071W, strain lat1, stronger effect = lower value 0.48 | S. cerevisiae deletion strains, locus YNL153C, strain GIM3, stronger effect = lower value 0.615 | S. cerevisiae deletion strains, locus YNL209W, strain ssb2, stronger effect = lower value 0.873 | S. cerevisiae deletion strains, locus YNL233W, strain BNI4, stronger effect = lower value 0.629 | S. cerevisiae deletion strains, locus YNL248C, strain rpa49, stronger effect = lower value 0.833 | S. cerevisiae deletion strains, locus YNL271C, strain bni1, stronger effect = lower value 0.884 | S. cerevisiae deletion strains, locus YNL298W, strain CLA4, stronger effect = lower value 0.881 | S. cerevisiae deletion strains, locus YNL307C, strain MCK1, stronger effect = lower value 0.136 | S. cerevisiae deletion strains, locus YNL322C, strain KRE1 (second series), stronger effect = lower value 0.902 | S. cerevisiae deletion strains, locus YNL322C, strain KRE1, stronger effect = lower value 0.792 | S. cerevisiae deletion strains, locus YNR049C, strain mso1, stronger effect = lower value 0.914 | S. cerevisiae deletion strains, locus YNR052C, strain pop2, stronger effect = lower value 0.853 | S. cerevisiae deletion strains, locus YOL147C, strain pex11, stronger effect = lower value 0.819 | S. cerevisiae deletion strains, locus YOR001W, strain rrp6, stronger effect = lower value 0.809 | S. cerevisiae deletion strains, locus YOR061W, strain CKA2, stronger effect = lower value 0.851 | S. cerevisiae deletion strains, locus YOR069W, strain VPS5, stronger effect = lower value 0.729 | S. cerevisiae deletion strains, locus YOR070C, strain gyp1, stronger effect = lower value 0.818 | S. cerevisiae deletion strains, locus YOR080W, strain dia2, stronger effect = lower value 0.906 | S. cerevisiae deletion strains, locus YOR083W, strain WHI5, stronger effect = lower value 0.71 | S. cerevisiae deletion strains, locus YOR106W, strain vam3, stronger effect = lower value 0.733 | S. cerevisiae deletion strains, locus YOR136W, strain idh2, stronger effect = lower value 0.895 | S. cerevisiae deletion strains, locus YOR144C, strain elg1, stronger effect = lower value 0.911 | S. cerevisiae deletion strains, locus YOR184W, strain ser1, stronger effect = lower value 0.474 | S. cerevisiae deletion strains, locus YOR265W, strain rbl2, stronger effect = lower value 0.879 | S. cerevisiae deletion strains, locus YOR270C, strain vph1, stronger effect = lower value 0.328 | S. cerevisiae deletion strains, locus YOR290C, strain snf2, stronger effect = lower value 0.689 | S. cerevisiae deletion strains, locus YPL051W, strain arl3, stronger effect = lower value 0.674 | S. cerevisiae deletion strains, locus YPL078C, strain atp4, stronger effect = lower value 0.695 | S. cerevisiae deletion strains, locus YPL240C, strain hsp82, stronger effect = lower value 0.893 | S. cerevisiae deletion strains, locus YPL241C, strain CIN2, stronger effect = lower value 0.839 | S. cerevisiae deletion strains, locus YPR119W, strain clb2, stronger effect = lower value 0.93 | S. cerevisiae deletion strains, locus YPR163C, strain tif3, stronger effect = lower value 0.543 | S. cerevisiae deletion strains, locus YPR167C, strain met16, stronger effect = lower value 0.727 | S. cerevisiae deletion strains, strain wtn01, stronger effect = lower value 0.816 | S. cerevisiae strains, strain wild type, stronger effect = lower value 0.682
inactive: S. cerevisiae deletion strains, locus YJR066W, strain TOR1, stronger effect = lower value 0.873 | S. cerevisiae deletion strains, locus YLR113W, strain HOG1, stronger effect = lower value 1.06 | S. cerevisiae deletion strains, locus YLR357W, strain rsc2, stronger effect = lower value 1.03 | S. cerevisiae deletion strains, locus YLR370C, strain arc18, stronger effect = lower value 0.922 | S. cerevisiae deletion strains, locus YMR125W, strain sto1, stronger effect = lower value 0.932 | S. cerevisiae deletion strains, locus YNL183C, strain NPR1, stronger effect = lower value 0.874 | S. cerevisiae deletion strains, locus YNL250W, strain rad50, stronger effect = lower value 0.921 | S. cerevisiae deletion strains, locus YOL012C, strain htz1 0.926 | S. cerevisiae deletion strains, locus YOR231W, strain MKK1, stronger effect = lower value 0.991 | S. cerevisiae deletion strains, locus YOR316C, strain cot1, stronger effect = lower value 0.925 | S. cerevisiae deletion strains, locus YPL106C, strain sse1, stronger effect = lower value 1.05 | S. cerevisiae deletion strains, locus YPL256C, strain CLN2, stronger effect = lower value 1.02 | S. cerevisiae deletion strains, locus YPR141C, strain kar3, stronger effect = lower value 0.94
